Active and inactive are the calls of the source. How the source made its calls: active means hit-call score of the fitted dose curve at least 0.9, where 1 is the maximum; inactive means score below 0.9.

For this experiment, the target named is CCAAT/enhancer-binding protein beta (Homo sapiens) (UniProt P17676). The experiment in a line: ATG_C_EBP_CIS: Attagene CIS-FACTORIAL HepG2 Assay for human CCAAT/Enhancer Binding Protein (C/EBP) beta (AID 2282927). The conditions noted are these: HepG2 Attagene cis-factorial transcription factor reporter; actives raise or lower the signal. The procedure, abridged: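 Endogenous transcription factor activity in human liver HepG2 cells is inferred from induction of a CEBPB-linked reporter mRNA. Exposure lasts 24 h; activity is fitted in both directions relative to DMSO.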
Sequence of CCAAT/enhancer-binding protein beta (Homo sapiens) (P17676 whole entry, looked up): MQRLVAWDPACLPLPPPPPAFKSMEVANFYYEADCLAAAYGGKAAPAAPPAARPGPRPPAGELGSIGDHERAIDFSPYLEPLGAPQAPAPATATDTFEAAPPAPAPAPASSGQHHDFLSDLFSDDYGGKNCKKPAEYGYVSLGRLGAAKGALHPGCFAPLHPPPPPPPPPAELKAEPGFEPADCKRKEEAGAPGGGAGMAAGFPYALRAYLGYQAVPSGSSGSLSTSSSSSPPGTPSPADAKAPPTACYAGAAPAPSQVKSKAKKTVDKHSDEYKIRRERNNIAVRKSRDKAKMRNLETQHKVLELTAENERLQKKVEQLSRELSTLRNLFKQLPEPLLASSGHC
As for `CC1=CC(=O)/C(=C(/C)O)C(=O)O1`, the outcome was inactive.

`Cc1oc2c(NC(=O)c3c(Cl)cccc3Cl)cccc2c1C(C)(C)O`: the outcome was inactive.

For `CCCCCCCCCC(=O)O`, the result was inactive.

Regarding `COc1ccc2cc(S(=O)(=O)N[C@H](CC(=O)N[C@H](Cc3ccc(CN4[C@H](C)CCC[C@@H]4C)cc3)C(=O)N(C)C(C)C)c3ccc4c(c3)OCO4)ccc2c1`, the outcome was inactive.

As to `c1ccc2n[nH]nc2c1`, the outcome was inactive.

In the case of `CN1C(=O)CC[C@H]1c1cccnc1`, the outcome was inactive.

On to `O=C(O)Cn1c(=O)n(Cc2ccc(Br)cc2F)c(=O)c2ccc(Cl)cc21`, for which the result was inactive.

In the case of `CCCCCCCCCCCCO`, the outcome was inactive.

As to `COc1cc(C(=O)NC2CCN(C)CC2)ccc1Nc1ncc2c(n1)N(C1CCCC1)CC(F)(F)C(=O)N2C`, the AC50 (usually the concentration at which the activity in the assay is half-maximal) is 0.472 µM (active).

Take `O=C(OCCCCCCOC(=O)c1ccccc1)c1ccccc1`: the outcome was inactive.

As to `CC(C)(C)c1csc(-c2cc3cc(OCc4ccccc4CC(=O)O)ccc3o2)n1`, the result was inactive.

With `O=C=NCCCCCCN=C=O`, the result was inactive.

For `O=C1c2ccccc2C(=O)N1CCc1noc(-c2ccc(CN3CCCCCC3)s2)n1`, the outcome was inactive.

`CCCCCCCCCCCC[N+](C)(C)C`: the result was inactive.

Consider `CC(=O)N1CCN(c2ccc(OC[C@H]3CO[C@](Cn4ccnc4)(c4ccc(Cl)cc4Cl)O3)cc2)CC1`, for which the outcome was inactive.

In the case of `NCc1cccc(C2CCN(C(=O)c3ccc(C#Cc4ccccc4F)o3)CC2)c1`, the AC50 was 11 µM (active).

For the compound `O=C1O[C@H]([C@@H](O)CO)C(O)=C1O`, the result was inactive.

Take `Cc1occc1C(=O)Nc1ccc(C(=O)N2CCC(F)(F)/C(=C\C(=O)N3CCC(N4CCCCC4)CC3)c3ccccc32)cc1`: the outcome was inactive.

Take `CC(C)(C)c1cc(/C=C2\SC(N)=NC2=O)cc(C(C)(C)C)c1O`: the result was inactive.

As for `CCCC(=O)OCCC(C)C`, the result was inactive.

`Cc1ncc(CO)c(CO)c1O`: the outcome was inactive.

As for `CCN(CC)C(=O)c1cc(S(=O)(=O)Cc2ccccc2)c(N2CCC(c3ccccc3)CC2)cc1N(CC)CCN(C)C`, the outcome was inactive.

For `CCCCOC(=O)CC(CC(=O)OCCCC)(OC(C)=O)C(=O)OCCCC`, the outcome was inactive.

With `Cc1ccc2oc(CN(Cc3ccccc3)C(=O)Nc3c(F)cc(F)cc3F)c(-c3ccc(Cl)cc3)c2c1`, the outcome was inactive.

As for `CCCCCCCCOC(=O)c1cc(O)c(O)c(O)c1`, the result was inactive.

In the case of `O=c1[nH]sc2ccccc12`, the result was inactive.

With `CCCCCCCCOc1ccc(C(=O)c2ccccc2)c(O)c1`, the outcome was inactive.

`CN1C(=O)N(c2ccccc2Br)Cc2cnc(Nc3ccc4c(c3)OCC(CO)O4)nc21` (stereo not drawn): the AC50 was 2.61 µM (active).

Regarding `Clc1ccccc1C(c1ccccc1)(c1ccccc1)n1ccnc1`, the result was inactive.

As for `CC(O)CC(C)(C)O` (stereo not drawn), the outcome was inactive.

`CCOC(=O)O[C@H](C)OC(=O)c1ccc2c(c1)cc(C(=O)NC1CCN(C(C)C)CC1)n2Cc1cc(-c2ccc(Cl)s2)on1`: the outcome was inactive.

For the compound `O=CCCCC=O`, the result was inactive.

Consider `CC(C)(c1cc(Br)c(O)c(Br)c1)c1cc(Br)c(O)c(Br)c1`, for which the result was inactive.

For the compound `Cc1cccc2ccccc12`, the outcome was inactive.

Consider `CC(C)(O)c1ccc(CNC(=O)c2cccnc2Oc2ccc3nonc3c2)cc1`, for which the result was inactive.

Turning to `CCO[Si](CCCNC(N)=O)(OCC)OCC`, the outcome was inactive.

Turning to `C[C@]12CC[C@@H]3c4ccc(O)cc4CC[C@H]3[C@@H]1CCC2=O`, the outcome was inactive.

For `COc1cccc([C@H](O)C2CCN(CCc3ccc(F)cc3)CC2)c1OC`, the outcome was inactive.

For the origin of these results see PubChem BioAssay (EPA / NIEHS).
